In PubChem BioAssay:
Activity calls are given as the source filed them. The rule behind the calls is not given here.

These compounds were tested against Pantothenate synthetase (Mycobacterium tuberculosis (strain ATCC 25618 / H37Rv)) (UniProt P9WIL5) (assay: Recombinant Mtb pantothenate synthetase (PanC) inhibitors, coupled enzyme, confirmatory (AID 375;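 note: 0% = full reaction with vehicle and 100% = no enzyme background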)). Settings: coupled enzyme assay; at 10 µM, active compounds read high.
Chain of Pantothenate synthetase (Mycobacterium tuberculosis (strain ATCC 25618 / H37Rv)) (P9WIL5 whole entry, looked up): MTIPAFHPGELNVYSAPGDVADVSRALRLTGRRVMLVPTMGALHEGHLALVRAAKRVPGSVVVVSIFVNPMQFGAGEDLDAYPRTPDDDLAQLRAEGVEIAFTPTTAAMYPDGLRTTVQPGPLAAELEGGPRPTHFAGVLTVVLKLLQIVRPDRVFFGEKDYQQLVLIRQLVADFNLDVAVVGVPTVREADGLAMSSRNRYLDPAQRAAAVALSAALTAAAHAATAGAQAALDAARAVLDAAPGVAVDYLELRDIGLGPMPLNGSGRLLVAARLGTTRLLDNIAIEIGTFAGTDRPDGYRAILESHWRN

| Structure (SMILES) | inhibition |
| --- | --- |
| O=C(O)CCCCCCC1C(=O)NC(=O)N1CCC(O)C1CCCCC1 (stereo not given) | 0% (inactive) |
| COc1ccc(-c2n[nH]c(C)c2-c2ccc(Cl)cc2)c(O)c1OC | 0% (inactive) |
| Cc1cc(NC(=O)c2ccccc2Oc2ccccc2)no1 | 12% (inactive) |
| CCOC(=O)N1CCN(CC(=O)c2c(C)[nH]c3ccccc23)CC1 | 0% (inactive) |
| CC(=O)c1ccc(NC(=O)c2noc3c2CCCCC3)cc1 | 1% (inactive) |
| Cc1nnc(SCC(=O)Nc2sc3c(c2C#N)CCCC3)[nH]c1=O | 0% (inactive) |
| O=C(COc1ccccc1F)NC1CC1 | 3% (inactive) |
| CCCc1nnc2n1N=C(c1ccc(-c3cc(Cl)ccc3Cl)o1)CS2 | 0% (inactive) |
| C/C=C(\C)c1nnc(NC(=O)OCC)s1 | 0% (inactive) |
| C=Cn1c(N2CCOCC2)nc2c1c(=O)[nH]c(=O)n2C | 16% (inactive) |
| CCOc1cc(C(=O)N(C)c2ccccc2)cc(OCC)c1OCC | 1% (inactive) |
| O=C(Nc1ccc(F)cc1)N(Cc1ccco1)Cc1cc2cc3c(cc2[nH]c1=O)OCO3 | 0% (inactive) |
| CC(C)(C)C1=C[C@@H](CO)C[C@@H](CO)C1 | 0% (inactive) |
| Nc1cc(C(=O)O)ccc1Nc1ccccc1 | 0% (inactive) |
| NC(=O)OCC(COC(N)=O)c1ccccc1 | 1% (inactive) |
| CCOCCCNC(=O)C1CCC(=O)N1CCc1ccccc1 (stereo not given) | 5% (inactive) |
| CCOC(=O)C1=C(C)Nc2nnnn2C1c1ccc(OC)c(Br)c1 (stereo not given) | 1% (inactive) |
| O=C(CSc1nnc(Cc2cc(=O)[nH]c(=O)[nH]2)n1-c1ccccc1)NCC1CCCO1 (stereo not given) | 0% (inactive) |
| C(=C\c1ccccc1)/CN1CCN(Cc2ccc3c(c2)OCCO3)CC1 | 1% (inactive) |
| O=C(O)C1CC=CCC1C(=O)NCc1ccccc1 (stereo not given) | 1% (inactive) |

| Structure (SMILES) | inhibition |
| --- | --- |
| CCOC(=O)c1cccc(NC2c3ccccc3C(=O)N2Cc2ccco2)c1 (stereo not given) | 7% (inactive) |
| C=CCOc1cccc(C2/C(=C(\O)c3ccc(F)cc3)C(=O)C(=O)N2CCN(C)C)c1 (stereo not given) | 0% (inactive) |
| C[C@H](NC(=O)NCc1cccs1)C(=O)O | 0% (inactive) |
| CN1C2C=C3C(C#N)=C(N)C(C#N)(C#N)[C@@H](c4ccc(Cl)cc4)[C@@H]3C1CC2 (stereo not given in full) | 7% (inactive) |
| CCOC(=O)c1ccc(NC(=O)CSc2nnc(COc3ccccc3)n2C)cc1 | 0% (inactive) |
| Cc1cccc(Nc2nc(N)nc(CN3CCC(C(N)=O)CC3)n2)c1C | 0% (inactive) |
| COc1ccc(-c2c(=O)n(OCc3ccccn3)c3ccccc3[n+]2[O-])cc1OC | 3% (inactive) |
| N#Cc1nc(-c2ccccc2Cl)oc1N1CCOCC1 | 0% (inactive) |
| COC(=O)c1[nH]c2cc(OC)ccc2c1NC(=O)CN1CCOCC1 | 0% (inactive) |
| O=S1(=O)CCC(NS(=O)(=O)/C=C/c2ccccc2)C1 (stereo not given) | 8% (inactive) |
| O=C(NC1CCCCC1)C(c1ccco1)N(Cc1cccnc1)C(=O)C1COc2ccccc2O1 (stereo not given) | 2% (inactive) |
| Cc1ccc(C2/C(=C(/O)c3cnn(-c4ccccc4)c3C)C(=O)C(=O)N2CCN2CCOCC2)o1 (stereo not given) | 1% (inactive) |
| COc1ccc(CN(Cc2cc3cc4c(cc3[nH]c2=O)OCO4)C(=O)NC2CCCCC2)cc1 | 3% (inactive) |
| CCOc1ccc(Oc2nc(Nc3ccc(C)cc3)nc(N(C)C)n2)nn1 | 0% (inactive) |
| COc1ccc(C)cc1NC(=O)CSc1nnnn1Cc1ccccc1 | 2% (inactive) |
| COc1cc(C)nc(NS(=O)(=O)c2ccc(C)cc2)n1 | 5% (inactive) |
| CCOc1ccc(N(C)S(=O)(=O)c2ccc3[nH]cc(C(=O)NCC4CCCO4)c(=O)c3c2)cc1 (stereo not given) | 0% (inactive) |
| COc1ccc(NC(=O)C(C)NS(=O)(=O)c2ccccc2)cc1Cl (stereo not given) | 10% (inactive) |
| Cc1ccc(S(=O)(=O)N(CC(=O)N2CCOCC2)CC(=O)N2CCOCC2)cc1 | 0% (inactive) |
| NC(=O)NC(c1ccccc1)c1ccccc1F (stereo not given) | 3% (inactive) |
